# Where “and” joins values, the source holds several entries; their conditions need not be identical. Equal entries are not always repeated. Screen size: about 420,000 compounds; about 50,000 (12%) were called active. Not shown: some 26% with an inconclusive outcome. The list comes from a sample in which actives are over-represented; it also holds similar structures and randomly drawn compounds. Values without a mark were called inactive. Calls come from the whole dose curve; as a rule, active = well fitted inhibition curve with a large enough effect; inconclusive = small, poorly fitted or top-dose-only effect; inactive = flat fitted curve, though single readings scatter.
# Test: qHTS for Inhibitors of human tyrosyl-DNA phosphodiesterase 1 (TDP1): qHTS in cells in presence of CPT; note: nearly all actives have a fitted effect of over 55% in size
# Settings: chicken DT40 Tdp1-/-;hTDP1 cells + 20 nM CPT, ATP luminescence, 48 h; series mostly up to 46.2 µM; activity change, negative = growth inhibition: at the top concentration
# Source text: Human tyrosyl-DNA phosphodiesterase 1 (TDP1) is a novel repair gene, and we propose to use it as a new target for anticancer drug development. TDP1 is not an essential protein, but under treatment with topoisomerase I poison (camptothecin: CPT), TDP1 works as a critical factor for cell survival. To directly identify novel TDP1 inhibitors active in a cellular environment, we have knocked-out the Tdp1 gene in chicken DT40 cells (Tdp1-/-) and generated a complemented counterpart cells that contains a stable transfection of the human TDP1 gene (Tdp1-/-;hTDP1 cells). For the primary screen, Tdp1-/-;hTDP1 cells will be exposed to small molecules in the presence or absence of CPT, and their growth kinetics will be evaluated after 48 hours by measuring ATP activity. […] The hit compounds will then be evaluated in the presence or absence of CPT using Tdp1-/- cells. […] In tertiary assays, biochemical gel-based assays will be used to assess whether the hit compounds specifically target TDP1. To this end, we have screened this cell line against the MLSMR in two primary screens. In one screen we add CPT and in the other we screen in the absence of CPT; this AID represents the screen where CPT was present. NIH Chemical Genomics Center [NCGC] NIH Molecular Libraries Probe Centers Network [MLPCN] MLPCN Grant: MH095538 Assay Submitter (PI): Yves Pommier, NCI
# DT40-hTDP1 cells with 20 nM Camptothecin (add 20 microL of 1 mM CPT stock in 1 L of cell culture medium) were dispensed at 400 cells/5microL/well in tissue culture treated 1536-well white wall/solid bottom assay plates (Greiner Bio-One North America, NC, U.S.A.) using a Multidrop Combi 8 channel dispenser (Thermo Fisher, Waltham, MA, USA). 23 nL compounds and controls were transferred using the pin tool (Kalypsys, San Diego, CA, USA) to the assay plates. The assay plates were then incubated at 37 masculineC for a minimum 48 hr. Three microL of Cell Titer Glo solution was added to the plates and incubated at RT in dark for 30 min. Luminescence was read using ViewLux (Perkin Elmer) with 1 sec exposure slow speed, high gain and 2x binning.
# % is set by controls: 0 for no effect and ±100 for the full control effect; potency is the fitted concentration of half-maximal effect.
Compound,"activity change, negative = growth inhibition",Potency
CCOc1ccc(N(C)Cc2cc(=O)oc3ccc(OC)cc23)cc1,-25.6%,
Cc1ccc(N2C(=O)C(NC(=O)c3c(F)cccc3F)(C(F)(F)F)C3=C2CC(C)(C)CC3=O)cc1 (stereo not drawn),20.2%,
COc1ccc(C(=O)Nc2ccc3nc(N4CCCCC4)cc(C)c3c2)cc1OC,,23.1 µM (active) and 20.6 µM (active)
CCn1cc(S(=O)(=O)c2cccc(C)c2)c(=O)c2cc(F)c(N3CCN(C)CC3)cc21,-15.2%,
CCOC(=O)c1sc(NC(=O)/C=C/c2ccc(C(C)C)cc2)c(C(=O)OCC)c1C,5.17%,
NC(N)=N/N=C/c1ccc(Cl)c([N+](=O)[O-])c1,,11.6 µM (active)
CC1C(=O)C(C)C(c2ccc(O)cc2)NC1c1ccc(O)cc1 (stereo not drawn),-17.5%,
O=C(Oc1ccc(-c2nc(-c3ccccn3)no2)cc1)c1ccccc1,,8.2 µM (active)
COc1cc(C(C(=O)NC2CCCC2)N(C(=O)c2ccco2)c2ccccc2C(C)=O)cc(OC)c1OC (stereo not drawn),-1.96%,
O=C(Nc1ccccc1C(F)(F)F)c1nc(S(=O)(=O)Cc2ccccc2F)ncc1Cl,,0.562 µM (active)
O=C(NCc1ccco1)c1ccc([N+](=O)[O-])cc1Cl,3.37%,
Cc1ccc(NC(=O)NC(=O)c2ccccc2)cc1F,-13.6%,
O=C(CCN1CCc2ccccc2C(O)(c2ccccc2)C1)c1ccc2c(c1)OCCO2 (stereo not drawn),,2.31 µM (active)
N[C@@H](Cc1ccccc1)C(=O)N1CCC(C(=O)NCC(=O)Nc2ccc(F)cc2)CC1,0.464%,
CCOC(=O)c1c(NC(=O)/C=C/c2ccc(OC)cc2)sc2c1CCC(C)C2 (stereo not drawn),0.589%,
C=C1C(=O)C23C(O)C1CCC2[C@]12COC3(O)C(O)C1C(C)(C)CC[C@H]2O (stereo partly drawn),,3.26 µM (active)
O=C(NCc1ccco1)C1CCCN(S(=O)(=O)c2cccc3nonc23)C1 (stereo not drawn),-10.4%,
COc1ccc2c(c1)C(c1cccs1)=NNC(c1cccnc1)=N2,-2.75%,
Cc1ccccc1N1CCN(C2CCCN(C(=O)c3ocnc3C)C2)CC1 (stereo not drawn),-9.73%,
Cc1ccc(C(=O)Nc2nc3ccc(Cl)cc3s2)o1,-6.67%,
CCCC(=O)n1nc(-c2ccccc2)nc1N,-6.98%,
O=C(CCNC(=O)c1ccccc1)NN=Cc1ccc(Br)o1,0.385%,

Compound,"activity change, negative = growth inhibition",Potency
Cc1ccc(C(=O)O)c(NC=O)c1OCc1ccccc1,20.1%,
CCC(=O)N1CCC(C(N)=O)(N2CCCCC2)CC1,8.22%,
CC[C@@]1(C(=O)OC)N[C@H](CN(C)C(C)=O)[C@@H]2C(=O)N(C)C(=O)[C@@H]21,-0.511%,
CCCCC/C=C\C/C=C\CCCCCCCCCC(=O)O,-5.48% [at 4.12 µM],
CCOc1ccc(S(=O)(=O)N(CC(=O)O)c2ccccc2)cc1,-2.16%,
Cc1ccc(-c2c(N)nc3ncccn23)cc1,6.29%,
COC(=O)C1=C[C@@H](C(=O)OC)[C@@H]2C3=C(C(=O)[C@]2(C)NC(=O)c2ccccc2)[C@H](C)n2c(=O)n(C)c(=O)n2[C@@H]3C1,0.582%,
COCCNC(=O)CCCn1c(=O)c2ccccc2n(Cc2cccc([N+](=O)[O-])c2)c1=O,4.94%,
COC(=O)c1cc(NC(=O)CC2C(=O)NCCN2C(=O)c2ccc(F)cc2)cc(C(=O)OC)c1 (stereo not drawn),-7.17%,
c1ccc(-n2nnnc2NC2CCCCCC2)cc1,-24.8%,
C/C(=N\NC(=O)c1ccccc1C)c1ccc(N2CCOCC2)cc1,-5.61%,
Cc1cc(=O)n2[nH]c(-c3cccc(Cl)c3)cc2n1,,18.4 µM (active)
COc1ccc(-c2nc3cc(C)ccn3c2NC2CCCCC2)cc1SC1CCCCC1,,29.6 µM (active)
CN(Cc1nc2ccccc2s1)C(=O)c1ccc(F)cc1,-8.72%,
CCOc1ccc(C(C)=O)cc1COC(=O)CNC(=O)c1cccs1,-9.43%,
Cc1cc(NC(=O)c2ccc(-c3ccc(Cl)cc3)o2)cc(-c2nc3ncccc3o2)c1O,0.843%,
COc1ccccc1/C=C1\SC(=O)N(CCC(=O)N(C)C2CCS(=O)(=O)C2)C1=O (stereo not drawn),-20.6%,
O=C(NN1CCOCC1)c1cccc(F)c1,5.06%,
Cc1c(NS(=O)(=O)c2ccc(Cl)cc2)c(=O)n(-c2ccccc2)n1C,-2.45%,
COc1ccc(CN(C)CCn2cc(C(=O)N3CCSCC3)nn2)cc1C,11.4%,
COc1ccc(Cl)cc1C=CC=NNC(=O)c1ccncc1,-28.1%,
O=C(N/N=C/c1coc2ccccc2c1=O)c1cc2ccccc2o1,,inactive

Compound,"activity change, negative = growth inhibition",Potency
CC(C)c1cc(CN2CCOCC2)cc(C(C)C)c1O,13.7%,
O=C(Nc1ccc(Br)cc1)c1cccc(NC(=O)C2C3CC4OC(=O)C2C4C3)c1 (stereo not drawn),-28.6%,
CS(=O)(=O)N(CC(=O)Nc1ccc(F)cc1)C1CCCCC1,1.39%,
O=C(NC1CCN(Cc2ccccc2)CC1)c1ccccc1F,-25.2%,
Cc1cc(C)c(C)c(S(=O)(=O)N[C@@H](C)C(=O)OC(C)C(=O)NC(N)=O)c1C (stereo partly drawn),1.29%,
COc1ccc(CCNC(=O)CCc2ccccc2O)cc1OC,-0.264%,
Nc1ccc(C(=O)OCC(=O)NC2CCS(=O)(=O)C2)cc1[N+](=O)[O-] (stereo not drawn),-10.4%,
COc1ccc(C2=NOC(COC(=O)c3ccc4ccccc4n3)C2)cc1 (stereo not drawn),-5.82%,
C/C(=N/NC(=O)C1COc2ccccc2O1)c1ccco1 (stereo not drawn),-18%,
COC(=O)C(NS(=O)(=O)c1ccc(F)cc1)c1ccccc1 (stereo not drawn),-24.2%,
CCC(=O)N1CCc2cc(CNC(=O)Nc3ccccc3Cl)ccc21,-29.4%,
CCCCN(CCCC)CC(O)Cn1c2ccccc2c(=O)c2ccccc21 (stereo not drawn),-27%,
O=C(O)c1ccc2c(c1)N(Cc1ccc(F)cc1)C(=O)c1ccccc1S2=O (stereo not drawn),,11.6 µM (active)
COc1ccc(NC(=O)N2CC3(CCN(C(C)=O)CC3)C2)cc1,8.16%,
CC(=O)Nc1ccc2c3c(ccc([N+](=O)[O-])c13)CC2,-4.5%,
Cc1ccc2cccc(NC(=O)C(C)Oc3ccc(C)c(C)c3)c2n1 (stereo not drawn),,20.6 µM (active)
COc1cccc(N(CC(=O)Nc2cccc(F)c2)S(C)(=O)=O)c1,-23.4%,
C=CCN(CC=C)S(=O)(=O)c1ccc(C(=O)Nc2nc3c(s2)CCc2ccccc2-3)cc1,,16.4 µM (active)
O=C(Nc1ccccc1C(=O)N1CCCCCC1)c1ccccc1Cl,5.74%,
COc1ccc(N2C(=O)CC(Sc3n[nH]c(-c4ccc(C)cc4)n3)C2=O)cc1 (stereo not drawn),,2.91 µM (active)
COc1ccc(NC(=O)c2cnc(Nc3ccc(C)c(Cl)c3)c3ccccc23)cc1OC,-3.58%,
Cc1cccc2sc(N(CCCN(C)C)C(=O)CCS(=O)(=O)c3ccccc3)nc12,,1.84 µM (active)

Compound,"activity change, negative = growth inhibition",Potency
Cc1ccc(Cl)cc1NC(=O)NC1COc2ccccc2C1 (stereo not drawn),-8.08%,
CCCCCC(=O)N1C[C@H](O)[C@@H](n2cc(COC(=O)c3ccccc3)nn2)C[C@@H]1c1ccc(C)cc1,,0.82 µM (active)
CC(/C=C/C1(O)C(C)CC(=O)CC1(C)C)OC1OC(CO)C(O)C(O)C1O (stereo not drawn),10.3%,
COc1cccc(CC(=O)Nc2ccc(-c3csc(C)n3)cc2)c1,-20.8%,
O=[N+]([O-])c1ccc(N=NNc2ccc([N+](=O)[O-])cc2)cc1,-12.5%,
CCN(Cc1ccncc1)C(=O)CCc1ccccc1,-6.1%,
COC(=O)c1ccc(S(=O)(=O)N2CCC(c3nc4ccccc4o3)CC2)cc1,-17.1%,
Cc1ccc(Nc2ncnc3c2cnn3C)c(C)c1,-27.3%,
CN(NC(=O)c1ccccc1)c1nc2ccccc2nc1C(F)(F)F,,8.2 µM (active)
COc1cccc(-c2ccc3c(c2)N(Cc2ccccc2OC)C(=O)C(C)S3)c1 (stereo not drawn),,25.9 µM (active)
COc1ccc(CCNCc2c(-c3ccccc3)n(C)c3ccccc23)cc1,,16.4 µM (active)
Cc1nn(CC(=O)NCC2CCCO2)c(=O)c2cc3ccccc3n12 (stereo not drawn),40.8%,
C/C=C/C(=O)OCc1csc(CC(=O)Nc2ccccc2C)n1,-11.6%,
CCOC(=O)[C@@H]1[C@H]2COc3cc(OC)ccc3[C@@H]2N2C(=O)N(c3cccc(C)c3)C(=O)[C@@]12C,-19.9%,
COc1cc(C(=O)NCC(=O)N2CC=C(c3ccccc3)CC2)cc(OC)c1OC,,16.4 µM (active)
COc1cc(C(=O)N2CCN(S(=O)(=O)c3ccc(C(C)C)cc3)CC2)ccc1OCC(=O)N1CCOCC1,-1.46%,
CCOC(=O)CN1CCC(c2ccccc2)CC1,-1.52%,
COc1ccc(CCNC(=O)C(=O)NCC2OCCN2S(=O)(=O)c2ccc(F)cc2)cc1OC (stereo not drawn),-25%,
Cc1cc(OCCCC(=O)NCCN2C(=O)S/C(=C\c3cccnc3)C2=O)ccc1Cl,,8.2 µM (active)
COc1ccc(CCNC(=O)CCc2c(C)nc3c(c(C)nn3-c3ccc(C)c(C)c3)c2C)c(OC)c1OC,1.23%,
CC(C)(C)NC(=O)COC(=O)c1cc(Cl)ccc1[N+](=O)[O-],3.17%,
COc1cccc(C(=O)NNC(=O)c2cccc(F)c2)c1,0.0986%,

Compound,"activity change, negative = growth inhibition",Potency
CCc1cccc(NC(=O)COC(=O)C2CCN(c3ccc(C(F)(F)F)cn3)CC2)c1,0.109%,
COc1ccc(C(=O)Nc2ccc(N3CCC(C)CC3)cc2)cc1Br,8.77%,
CCCCN(C(=O)C1=NN(c2cc(C)ccc2C)C(=O)CC1)c1c(N)n(CCC)c(=O)[nH]c1=O,-5.86%,
Oc1ccc(N=Cc2sc3ccccc3c2Cl)cc1,,13 µM (active)
O=C(C[C@H]1C(=O)N(c2ccc(F)c(F)c2)C[C@@H]1Cc1ccccc1)Nc1ccccc1,,11.2 µM (active)
COc1ccccc1-c1cc2nc(C)c(CCC(=O)NC3CCCCC3)c(C)n2n1,5.23%,
CCOc1ccc(-n2c(O)c(/C=N/Nc3nnc(C)c(=O)[nH]3)c3ccccc3c2=O)cc1,,0.651 µM (active)
O=C(OCc1ccc([N+](=O)[O-])cc1)C1CC(=O)N(Cc2ccccc2Cl)C1 (stereo not drawn),-4.97%,
COc1ccc(C)cc1Nc1nc(-c2c(C)[nH]c3ccccc23)cs1,-20.2%,
CCOc1cc(C(=O)Nc2ccc(S(=O)(=O)Nc3cnc4ccccc4n3)cc2)cc(OCC)c1OCC,-5.96%,
COc1ccc(S(=O)(=O)N2CCN(C(=O)c3cc(C)oc3C)CC2)cc1,0.208%,
O=S(=O)(NCc1ccccc1)c1ccc(S(=O)(=O)N2CCCC2)cc1,-21.9%,
CCCCCC(O)(CCN1CCCCC1)c1ccccc1 (stereo not drawn),-22.8%,
CCn1ccnc1CNC(=O)CC1C(=O)NCCN1CCCc1ccccc1 (stereo not drawn),3.97%,
Fc1ccc2cnc(-c3ccccc3)cc2c1,-40.8%,
COc1ccc(/C(N)=N/OC(=O)Cc2ccccc2)cc1,13.2%,
CC1CCCN(c2csc3ccc(F)cc3c2=O)C1 (stereo not drawn),-4.58%,
CCCOc1cccc(C(=O)NCCCNC(=O)c2cccnc2)c1,-1.65%,
Cc1cc(C(C)(C)C)oc1C(=O)N(CC(=O)NC1CCCC1)Cc1ccc(Cl)cc1,,9.2 µM (active)
COc1cc(OC)c(C(=O)NNC(=O)c2ccc(NS(=O)(=O)c3cccs3)cc2)cc1OC,-4%,

# Reference: PubChem BioAssay AID686979 (National Center for Advancing Translational Sciences (NCATS), 2013)
